Data published in PubChem BioAssay AID1159580 (chemical genetic matrix, 2015).
Out of some 5,500 compounds screened, about 2,000 (36%) were called active. Another 18% or so got no clear call; they are omitted. Cut-off read from the data, not from the text of the source: active = normalized growth mostly below about 0.91 (no sharp cut-off); inconclusive = no clear call, values can overlap the other calls; inactive = mostly above about 0.92. The list shows a part of the results.

Assay: chemical genetic growth profiling, strain panel (AID 1159580);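 note: tested at 20 µM; growth read once vehicle control cultures reached saturation at 30 °C; 1 = growth at the plate median or of vehicle wells; lower values mean less growth of the strain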
Conditions: S. cerevisiae deletion strains, growth OD

Measured: normalized growth

Cc1ccc2c(c1)C(N1CCN(C)CC1)=Nc1cccnc1N2
inactive: locus YAL040C, strain CLN3, hits give low values 0.99 | locus YCL061C, strain MRC1 (second series), hits give low values 0.989 | locus YDR150W, strain NUM1, hits give low values 0.986 | locus YDR363W, strain ESC2, hits give low values 1.02 | locus YER002W, strain NOP16, hits give low values 1 | locus YGR078C, strain PAC10, hits give low values 0.983 | locus YJR075W, strain HOC1, hits give low values 1 | locus YMR263W, strain SAP30, hits give low values 0.982 | locus YNL128W, strain TEP1, hits give low values 1.09 | locus YNL153C, strain GIM3, hits give low values 0.998 | locus YNL175C, strain NOP13, hits give low values 0.997 | locus YNL197C, strain WHI3, hits give low values 0.988 | locus YNL224C, strain SQS1, hits give low values 1.01 | locus YNL322C, strain KRE1, hits give low values 0.988 | locus YOR083W, strain WHI5 (second series), hits give low values 0.991

COCC1=C(C(=O)OC(C)OC(=O)OC(C)C)N2C(=O)[C@@H](NC(=O)/C(=N\OC)c3csc(N)n3)[C@H]2SC1 (stereo not given in full)
inactive: locus YAL021C, strain ccr4, hits give low values 0.98 | locus YAL026C, strain drs2, hits give low values 0.967 | locus YAL030W, strain snc1, hits give low values 0.982 | locus YBL061C, strain skt5, hits give low values 0.968 | locus YBR009C, strain hhf1, hits give low values 0.96 | locus YBR023C, strain chs3, hits give low values 0.982 | locus YBR171W, strain sec66, hits give low values 0.968 | locus YBR231C, strain swc5, hits give low values 0.967 | locus YBR279W, strain paf1, hits give low values 0.98 | locus YCL011C, strain gbp2, hits give low values 0.973 | locus YCL016C, strain dcc1, hits give low values 0.982 | locus YCL061C, strain MRC1, hits give low values 0.981 | locus YCL069W, strain vba3, hits give low values 0.976 | locus YCR088W, strain abp1, hits give low values 0.97 | locus YDL005C, strain med2, hits give low values 0.966 | locus YDL040C, strain nat1, hits give low values 0.977 | locus YDR001C, strain nth1, hits give low values 0.97 | locus YDR069C, strain doa4, hits give low values 0.971 | locus YDR137W, strain rgp1, hits give low values 0.93 | locus YDR159W, strain sac3, hits give low values 0.95 | locus YDR195W, strain ref2 0.927 | locus YDR297W, strain sur2, hits give low values 0.979 | locus YDR334W, strain swr1, hits give low values 0.976 | locus YDR335W, strain msn5, hits give low values 0.987 | locus YDR392W, strain spt3, hits give low values 0.919 | locus YEL003W, strain gim4, hits give low values 0.984 | locus YEL037C, strain rad23, hits give low values 0.969 | locus YEL061C, strain CIN8 (second series), hits give low values 0.971 | locus YER015W, strain faa2, hits give low values 0.98 | locus YER016W, strain bim1, hits give low values 0.98 | locus YER111C, strain swi4, hits give low values 0.972 | locus YER155C, strain BEM2 (second series), hits give low values 0.972 | locus YFR010W, strain ubp6, hits give low values 0.964 | locus YGL167C, strain pmr1, hits give low values 0.967 | locus YGL173C, strain kem1, hits give low values 0.968 | locus YGL227W, strain vid30, hits give low values 0.96 | locus YGL240W, strain doc1, hits give low values 0.981 | locus YGL253W, strain hxk2, hits give low values 0.986 | locus YHR013C, strain ard1, hits give low values 0.976 | locus YHR027C, strain rpn1, hits give low values 0.985 | locus YHR030C, strain SLT2, hits give low values 0.968 | locus YHR079C, strain IRE1, hits give low values 0.999 | locus YHR142W, strain chs7, hits give low values 0.982 | locus YJL092W, strain hpr5, hits give low values 0.972 | locus YJL095W, strain BCK1 (second series), hits give low values 0.989 | locus YJL095W, strain BCK1, hits give low values 0.977 | locus YJL115W, strain asf1, hits give low values 0.966 | locus YJL129C, strain trk1, hits give low values 0.974 | locus YJL154C, strain vps35, hits give low values 0.976 | locus YJL164C, strain tpk1, hits give low values 0.998 | locus YJL166W, strain qcr8, hits give low values 0.998 | locus YJL187C, strain SWE1, hits give low values 0.982 | locus YJR066W, strain TOR1, hits give low values 0.927 | locus YKL160W, strain elf1, hits give low values 0.994 | locus YKR026C, strain gcn3, hits give low values 0.962 | locus YKR091W, strain srl3, hits give low values 0.981 | locus YLL001W, strain dnm1, hits give low values 0.976 | locus YLL026W, hits give low values 0.971 | locus YLL041C, strain sdh2, hits give low values 0.992 | locus YLR027C, strain aat2, hits give low values 0.979 | locus YLR113W, strain HOG1, hits give low values 0.943 | locus YLR221C, strain rsa3, hits give low values 0.997 | locus YLR258W, strain gsy2, hits give low values 0.978 | locus YLR262C, strain YPT6 (second series), hits give low values 0.987 | locus YLR320W, strain mms22, hits give low values 0.983 | locus YLR342W, strain FKS1, hits give low values 0.973 | locus YLR357W, strain rsc2, hits give low values 0.929 | locus YLR370C, strain arc18, hits give low values 0.956 | locus YLR384C, strain iki3, hits give low values 0.976 | locus YML120C, strain ndi1, hits give low values 0.967 | locus YMR058W, strain fet3, hits give low values 0.981 | locus YMR125W, strain sto1, hits give low values 0.926 | locus YMR129W, hits give low values 0.97 | locus YMR205C, strain PFK2, hits give low values 0.937 | locus YMR231W, strain pep5, hits give low values 0.967 | locus YNL071W, strain lat1, hits give low values 0.986 | locus YNL183C, strain NPR1, hits give low values 0.945 | locus YNL209W, strain ssb2, hits give low values 0.986 | locus YNL248C, strain rpa49, hits give low values 0.99 | locus YNL322C, strain KRE1 (second series), hits give low values 0.982 | locus YNR049C, strain mso1, hits give low values 0.98 | locus YOR001W, strain rrp6, hits give low values 0.978 | locus YOR070C, strain gyp1, hits give low values 0.976 | locus YOR080W, strain dia2, hits give low values 0.967 | locus YOR083W, strain WHI5, hits give low values 0.993 | locus YOR106W, strain vam3, hits give low values 0.983 | locus YOR231W, strain MKK1, hits give low values 0.973 | locus YOR265W, strain rbl2, hits give low values 0.982 | locus YOR270C, strain vph1, hits give low values 0.951 | locus YOR290C, strain snf2, hits give low values 0.962 | locus YPL051W, strain arl3, hits give low values 0.994 | locus YPL078C, strain atp4, hits give low values 0.986 | locus YPL106C, strain sse1, hits give low values 0.982 | locus YPL240C, strain hsp82, hits give low values 0.99 | locus YPL256C, strain CLN2, hits give low values 0.974
